TDP1 cell noCPT = qHTS for Inhibitors of human tyrosyl-DNA phosphodiesterase 1 (TDP1): qHTS in cells in absence of CPT | DT40 Tdp1-/- hTDP1 cells, no CPT, ATP luminescence, 48 h | AID 686978, 2013 | Potency, µM (titrated, usually from 46.2 µM), actives largely listed as inhibitors | 420,000 tested, 15% active; also: nearly all actives have a fitted effect of over 55% in size
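Stably hTDP1-transfected Tdp1-null chicken DT40 cells were treated with library compounds minus camptothecin and grown for at least 48 hr at 37 °C, after which cellular ATP was quantified by luminescence.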
TDP1 block = blocks human tyrosyl-DNA phosphodiesterase 1 | recombinant TDP1, AlphaScreen DNA substrate cleavage | Potency, µM (highest dose often 130 µM), most hits filed as inhibitors | 350,000 tested, 0.28% active; also: nearly all actives have a fitted effect of over 40% in size
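Here, a 5' biotin and 3' phosphotyrosine-FITC DNA oligonucleotide reports Tdp1 activity: intact substrate bridges AlphaScreen beads, while cleavage leaves a 3' phosphate and drops signal. All incubations at room temperature.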
RORgamma inh = inhibitors of mouse ROR gamma transcriptional activity. P51450. Drosophila S2 Gal4-RORgamma UAS-luciferase reporter, 20 h. Potency, µM (highest dose often 53.6 µM), usual class: inhibitors. 310,000 tested, 5.4% active. AID 2551; also: nearly all actives have a fitted effect of over 60% in size
Target sequence (P51450 whole entry, looked up, the tested form may be a part): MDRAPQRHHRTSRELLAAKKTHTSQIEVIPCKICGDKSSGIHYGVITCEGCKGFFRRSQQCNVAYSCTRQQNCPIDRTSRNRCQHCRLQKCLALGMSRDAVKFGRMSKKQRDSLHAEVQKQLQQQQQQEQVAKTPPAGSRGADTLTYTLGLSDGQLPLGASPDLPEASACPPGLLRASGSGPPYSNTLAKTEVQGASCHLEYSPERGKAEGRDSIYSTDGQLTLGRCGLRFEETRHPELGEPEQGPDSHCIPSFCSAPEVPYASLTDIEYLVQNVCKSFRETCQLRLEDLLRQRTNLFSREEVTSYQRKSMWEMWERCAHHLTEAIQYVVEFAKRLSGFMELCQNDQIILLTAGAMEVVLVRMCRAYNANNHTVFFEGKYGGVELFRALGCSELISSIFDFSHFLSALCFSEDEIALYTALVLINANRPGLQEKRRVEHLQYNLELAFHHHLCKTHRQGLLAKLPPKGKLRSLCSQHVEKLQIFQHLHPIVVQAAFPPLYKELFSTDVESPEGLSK
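Read-out: Photinus luciferase luminescence; inhibitors lower reporter signal. Insect Schneider cells with Gal4-ROR gamma fusion under metallothionein promoter, UAS reporter; 700 uM final copper sulfate induction, 20 hr, ambient temperature.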
DT40 TDP1 CPT = DT40-hTDP1 cell growth loss with CPT. chicken DT40 Tdp1-/-;hTDP1 cells + 20 nM CPT, ATP luminescence, 48 h. Potency, µM (highest dose often 46.2 µM), actives largely listed as inhibitors. 420,000 tested, 12% active. AID 686979; also: nearly all actives have a fitted effect of over 55% in size
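Chicken DT40 Tdp1-/- cells complemented with human TDP1, 400 cells/well, exposed to compounds plus 20 nM camptothecin for at least 48 h at 37 C; viability read as ATP content by CellTiter-Glo luminescence.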
VP16 counter = Gal4-VP16 reporter inhibition counter-screen. Drosophila S2 Gal4-VP16 UAS-luciferase, luminescence, 20 h. Potency, µM (series often up to 53.6 µM), actives largely listed as inhibitors. 310,000 tested, 3.5% active;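 also: Gal4-VP16 expression switched on by copper sulfate through the metallothionein promoter; nearly all actives have a fitted effect of over 50% in size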
Numbers stand for hits; i = inactive; ? = inconclusive; nt = no result shown; [ ] = dose if it differs, or a comment. Most compounds without a hit are left out; they make up all but 19% or so of the library. Calls follow the shape of the dose curve; as a rule, active = well fitted curve in the direction sought with a large enough effect; inconclusive = small, poorly fitted or top-dose-only effect, or another doubt; inactive = no such curve, though single readings can be large; an effect the other way counts as inactive or inconclusive.

SMILES	TDP1 cell noCPT	TDP1 block	RORgamma inh	DT40 TDP1 CPT	VP16 counter
CCc1ccc(C(=O)Cn2ncc(Cl)c(Cl)c2=O)cc1	2.9µM	i	i	3.7µM	i
Cc1cc(C)n2nc(SCC(=O)N/N=C/c3cccc(Br)c3)nc2n1	?	i	?	?	i
C/C(=N\Nc1cc(-c2ccccc2)nc(-c2ccccc2)n1)c1ccc(O)c(C)c1	?	i	8.9µM	?	13µM
Cc1ccc(CN2CCC(CNC(=O)Nc3cccc(C)c3C)C2)cc1 (centres undefined)	?	i	nt	?	nt
COc1ccc(NC(=S)NN2CCN(C)CC2)cc1OC	i	i	i	i	i
CCCn1c(N2CCOCC2)nc2c1c(=O)[nH]c(=O)n2C	i	i	i	i	i
CCCN(CCC)C(=O)CSc1ncccc1C(=O)O	i	i	i	i	i
CC(O)C(NS(=O)(=O)c1ccc(Cl)cc1)C(=O)OCC(=O)N1CCN(c2ccccc2)CC1 (centres undefined)	i	i	i	?	i
O=C(NC(=S)N1CCN(CCO)CC1)C12CC3CC(CC(C3)C1)C2	i	i	i	i	i
Cc1noc(C)c1S(=O)(=O)N1CCC(C(=O)NC2CCCc3ccccc32)CC1 (centres undefined)	i	i	i	i	i
COc1ccc(OCC(=O)NNc2c3ccccc3nc3ccccc23)cc1	21µM	nt	0.35µM	23µM	7.1µM
COc1cc(Cn2c3ccc(NC(=O)CCc4cccnc4)cc3c(=O)n2C)ccc1F	?	nt	nt	9.2µM	nt
Cc1ccccc1NC(=O)Cc1nc(COC(=O)CNS(=O)(=O)c2cccc(Br)c2)cs1	i	i	i	i	i
Cn1ncc2cc(NC(=S)NC(=O)c3ccccc3)ccc21	?	i	10µM	?	?
COc1ccc(C2=NS(=O)(=O)N(C)C(C(=O)NCc3ccccn3)=C2)cc1OC	i	nt	i	i	i
Cc1ccc(C)c(CN2CCC(CNC(=O)Nc3ccc(Br)cc3F)CC2)c1	?	i	i	10.3µM	i
COc1cccc(CNC(=O)CSc2ccc(-c3sc(-c4ccccc4)nc3C)nn2)c1	18.4µM	i	nt	?	nt
Cc1ccc(CN2C(=O)C(O)(c3c[nH]c4ccccc34)c3cc(Cl)ccc32)cc1 (centres undefined)	23µM	i	nt	?	nt
Cc1cc(Br)cc(C)c1NC(=O)c1sc2ncn(Cc3cccc(F)c3)c(=O)c2c1C	18.4µM	i	nt	16.4µM	nt
O=S(=O)(c1ccccc1)c1nnn2c1nc(NCc1ccc(F)cc1)c1sccc12	i	i	nt	i	nt
COc1ccc(/C=N/NC(=O)c2ccc(N(C)S(=O)(=O)c3ccccc3)cc2)c(OC)c1	?	i	10µM	i	i
O=C(c1cc(F)ccc1F)C1CCCN(Cc2cccn2-c2ccccn2)C1 (centres undefined)	?	nt	i	?	i
COc1cccc(NCc2cc(=O)oc3cc(C)c(O)cc23)c1	?	nt	i	?	i
Oc1ccc(/C=N/NC(=S)N/N=C/c2ccc(O)cc2)cc1	?	i	i	?	i
CCN(CC)C(=O)[C@H]1C[C@H](CC(=O)NC(C)(C)C)C(=O)N2CCc3c([nH]c4cc(-c5ccco5)ccc34)[C@]12C	18.4µM	i	nt	23.1µM	nt
SMILES	TDP1 cell noCPT	TDP1 block	RORgamma inh	DT40 TDP1 CPT	VP16 counter
FC(F)(F)c1cnc2c(c1)Nc1ccccc1S2	21µM	i	i	?	i
CC(=O)c1ccc(S(=O)(=O)Nc2ccc(C(=O)NCC(c3ccco3)N3CCCC3)cc2)cc1 (centres undefined)	i	nt	nt	i	nt
CC(=O)NCCc1nc2cc(NC(=O)c3ccccc3C)ccc2n1C	i	i	i	i	i
COc1ccc(C(CC(=O)N2CCCC(C)C2)c2c(O)cc(OC)cc2OC)cc1 (centres undefined)	i	i	2µM	?	i
CCC1Sc2ccc(S(=O)(=O)CCC(=O)Nc3ccccc3Cl)cc2NC1=O (centres undefined)	i	i	i	i	i
Cc1onc(-c2ccccc2)c1C(=O)OCC(=O)c1ccc(F)cc1	23µM	nt	nt	?	nt
Cc1cc(Cl)ccc1OCC(=O)Nc1ccncc1	5.8µM	nt	?	?	?
CCc1ccc(CN(C(=O)c2cc(=O)c3ccc(C)cc3o2)C2CCS(=O)(=O)C2)cc1 (centres undefined)	?	i	nt	16.4µM	nt
Cn1nc(C(=O)NNc2c(F)c(F)cc(F)c2F)c2ccccc2c1=O	1.46µM	i	i	i	i
CN(C(=O)COC(=O)c1cccs1)c1c(N)n(Cc2ccccc2)c(=O)[nH]c1=O	i	nt	nt	i	nt
C[C@H]1CN([C@@H](C)CO)C(=O)Cc2cc(NC(=O)CCC(F)(F)F)ccc2O[C@H]1CN(C)C(=O)Nc1ccc(F)cc1	i	i	nt	i	nt
Cn1nc(C(=O)NNC(=O)COc2ccccc2)c2ccccc2c1=O	i	i	i	?	i
CN(C)c1ccc(CNC(=O)C2CCN(c3nc4ccccc4[nH]3)CC2)cc1	?	i	nt	?	nt
O=C(CCc1ccccc1)Nc1ccc(Cl)cn1	3.3µM	i	i	5.8µM	i
c1ccc(COn2c(-c3ccccc3)nc3c2CCc2nonc2-3)cc1	26µM	i	i	?	i
CC(C)[C@H](NC(=O)c1ccc(Cl)cc1)C(=O)OCC(=O)N1CCN(c2ccccc2)CC1	21µM	i	nt	?	nt
COc1cccc(/C=C/C(=O)Nc2cccc(C(C)=O)c2)c1OC	?	i	1.4µM	?	?
Cc1csc(C(=O)O)c1-c1c(C)csc1C(=O)O	i	i	i	i	i
CS(=O)(=O)N(CC(=O)N1CCN(c2ccccc2)CC1)c1cc(C(F)(F)F)ccc1Cl	i	i	i	?	i
COc1ccc(N2CCN(C(=O)c3c(C)oc4ncnc(N5CCCCC5)c34)CC2)cc1	14.6µM	i	nt	?	nt
O=C(NCCn1cc(SCc2ccc(Br)cc2)c2ccccc21)c1cccs1	23µM	i	nt	23µM	nt
Cc1cc(OCCCN2CCC(C(O)(c3ccccc3)c3ccccc3)CC2)ccc1Br	5.8µM	nt	nt	5.8µM	nt
Cc1ccc(-n2ncc(C(=O)N3CCN(c4cc(Cl)ccc4C)CC3)c2C2CCN(C(=O)OC(C)(C)C)CC2)cc1	i	i	nt	?	nt
